Measurements published in article PMC5540273 (PLoS ONE, 2017).

Assays:
Conditions in all cases: concentration: 1 μM, replicates: in singlicate; n = 1
[1] = test system: CAMK2D
[2] = test system: CAMK2G
[3] = test system: CAMK4
[4] = test system: CAMKK1
[5] = test system: CAMKK2
[6] = test system: CASK
[7] = test system: T1, CDC2L1
T1 construct: gene CDK11B

[8] = test system: CDC2L2
[9] = test system: T2, CDC2L5
T2 construct: gene CDK13

[10] = test system: T3, CDK11
T3 construct: gene CDK19

[11] = test system: CDK2
[12] = test system: CDK3
[13] = test system: CDK4-cyclinD1
[14] = test system: CDK4-cyclinD3
[15] = test system: CDK4
[16] = test system: CDK5
[17] = test system: CDK7
[18] = test system: CDK8
[19] = test system: CDK9
[20] = test system: CDKL1
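Note: KINOMEscan kinase panel screen.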

SMILES	%Inh [1]	%Inh [2]	%Inh [3]	%Inh [4]	%Inh [5]	%Inh [6]	%Inh [7]	%Inh [8]	%Inh [9]	%Inh [10]	%Inh [11]	%Inh [12]	%Inh [13]	%Inh [14]	%Inh [15]	%Inh [16]	%Inh [17]	%Inh [18]	%Inh [19]	%Inh [20]
Cl.Cn1ccc(-c2cccc(Nc3ccnc4cc(-c5nccs5)ccc34)c2)n1 [GW525701]	26%	21%	0%	25%	20%	2%	0%	0%	0%	3%	0%	6%	47%	0%	36%	0%	0%	7%	0%	0%
CN1CCC(n2cnc(-c3ccc(F)cc3)c2-c2ccnc(NC3CCNCC3)n2)CC1 [SB-229482]	7%	0%	7%	14%	26%	20%	0%	8%	31%	0%	0%	0%	33%	11%	44%	4%	30%	11%	0%	0%
CN1c2ccc(-c3ccc(C(=O)NCCO)cc3)cc2-c2[nH]ncc2S1(=O)=O	24%	21%	0%	22%	37%	48%	0%	0%	2%	11%	2%	0%	20%	12%	0%	0%	32%	0%	0%	22%
Nc1nc(-c2ccc3c(N)n[nH]c3c2)cc(N2CCC[C@@H](C(=O)Nc3ccccc3)C2)n1.O=C(O)C(F)(F)F.O=C(O)C(F)(F)F [GSK2288359]	0%	22%	0%	11%	16%	5%	0%	19%	0%	0%	0%	0%	0%	0%	0%	0%	0%	23%	0%	15%
CSc1nn2c(=O)cc(N3CCOCC3)nc2n1Cc1cccc(Cl)c1Cl [GSK2347225]	21%	25%	0%	13%	23%	2%	0%	9%	0%	8%	0%	6%	0%	0%	16%	9%	0%	0%	4%	0%
Cl.Cl.c1ccc(-c2cc3ccncc3cc2OC2CCNCC2)cc1 [GSK1122999]	26%	20%	43%	0%	30%	16%	15%	5%	0%	12%	0%	10%	0%	0%	11%	0%	0%	15%	2%	10%
Cl.Fc1ccccc1COc1ccc(Nc2ncnc3ccc(-c4nnc(C(F)(F)F)o4)cc23)cc1Cl [GW424170]	0%	14%	0%	1%	10%	0%	0%	15%	0%	2%	0%	0%	0%	0%	26%	0%	0%	29%	0%	3%
CCc1nc(-c2cccc(N(C)S(=O)(=O)c3ccccc3)c2)c(-c2ccnc(Nc3ccc(N4CCN(C(C)=O)CC4)nc3)n2)s1 [GSK1645895]	24%	37%	0%	30%	32%	5%	11%	16%	0%	6%	0%	0%	0%	3%	0%	0%	0%	0%	15%	1%
COc1ccc(Nc2nccc(N3CCC(NC(=O)c4cccc(NC(C)=O)c4)C3)n2)cc1 (centres unmarked) [GSK1379732]	8%	26%	3%	0%	26%	13%	0%	11%	0%	15%	0%	0%	20%	0%	0%	0%	3%	56%	0%	9%
Cc1cccc(-c2nc(Nc3ccc4[nH]nnc4c3)c3ccccc3n2)n1 [GW867587]	0%	0%	0%	0%	0%	4%	0%	0%	0%	0%	0%	15%	0%	0%	0%	0%	0%	30%	0%	0%
